The results in this text go back to PubChem BioAssay (Tox21).

Values without a mark were called inactive. Records with an inconclusive call do not appear. Activity calls are given as the source filed them. Unless noted, calls follow the shape of the dose curve; as a rule, active = well fitted curve in the direction sought with a large enough effect in the repeat runs; inconclusive = weak or mixed curves; inactive = no such curve, though single readings can be large; an effect the other way counts as inactive or inconclusive.

Assay [1] concerns the target Androgen receptor (Homo sapiens) (UniProt P10275). Description: qHTS assay to identify small molecule agonists of the androgen receptor (AR) signaling pathway in the presence of an antagonist (AID 1259381; calls by dose curve; also: nearly all actives have a fitted effect of over 15% in size). An outline of the steps:
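Luciferase read-out (ONE-Glo, 30min room temperature) in MDA-kb2 MMTV-reporter cells; agonist mode run in presence of AR antagonist nilutamide, 3.0uM final. Compounds tested as 15-point series, 16hr exposure at 37C, 0% CO2.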

Assay [2] is described as follows: qHTS assay to identify small molecule antagonists of the estrogen receptor beta (ER-beta) signaling pathway - cell viability counter screen (AID 1259382).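 Also: HEK293T cells carrying ER-beta-UAS-bla reporter stimulated with estradiol; series mostly up to about 92 µM; nearly all actives have a fitted effect of over 55% in size.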 In a few lines:
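Luminescent ATP read-out (CellTiter-Glo, 30 min, RT) taken in the same wells as the bla reporter assay. HEK293T ER-beta-UAS-bla cells in 2% charcoal-stripped FBS were exposed to compounds with 1nM E2 for 16 hr at 37C.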
On the technique in general: qHTS replaces the single test concentration by a dilution series.

The target in assay [3] is Estrogen receptor (Homo sapiens) (UniProt P03372). Description: qHTS assay to identify small molecule agonists of the estrogen receptor alpha (ER-alpha) signaling pathway in the presence of an antagonist (AID 1259383; calls by dose curve; also: nearly all actives have a fitted effect of over 15% in size; also: potency is read from the fitted curve at half-maximal effect; as to activation: top concentration of the series differs between compounds). An outline of the steps:
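Luciferase luminescence (ONE-Glo, 30min at room temperature) measured in VM7Luc4E2 cells after 22hr compound exposure at 15 concentrations, with 10.0nM ICI-182,780 final present; cells express endogenous ER-alpha and carry four EREs upstream of luciferase.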

Assay [4] can be described thus: qHTS assay to identify small molecule agonists or antagonists of the thyroid stimulating hormone receptor (TSHR) signaling pathway - wild type cell line counter screen (AID 1259384; calls by dose curve). An outline of the steps:
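Wild-type Hek293 cells, 800/well, 18 h at 37C, then compound with Ro20-1724 for 30 min RT. cAMP by HTRF (cAMP-d2/anti-cAMP cryptate), 1 h RT, fluorescence read. 15 concentrations, triplicates.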

The target of assay [5] is Thyrotropin receptor (Homo sapiens) (UniProt P16473). Description: qHTS assay to identify small molecule antagonists of the thyroid stimulating hormone receptor (TSHR) signaling pathway (AID 1259385; calls by dose curve; also: nearly all actives have a fitted effect of over 20% in size). An outline of the steps:
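TSHR-HEK293 cells (800/well) plated 18 h, then compounds with Ro20-1724 and TSH at 1.5 ng/mL final, 30 min at room temperature. cAMP quantified by HTRF (cAMP-d2/anti-cAMP-cryptate, 1 h); 15 concentrations in triplicate.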

Assay [6] can be described thus: qHTS assay to identify small molecule agonists of the estrogen receptor alpha (ER-alpha) signaling pathway in the presence of an antagonist - cell viability counter screen (AID 1259386). Also: series mostly up to about 92 µM; nearly all actives have a fitted effect of over 30% in size. In a few lines: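 Read-out: CellTiter-Fluor fluorescence after 1hr reagent incubation, measured in the same wells as the luciferase readout. VM7Luc4E2 cells were exposed to 15 compound concentrations with 10.0nM ICI-182,780 for 22hr at 37C.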

Assay [7] concerns the target Progesterone receptor (Homo sapiens) (UniProt P06401). Briefly: qHTS assay to identify small molecule agonists of the progesterone receptor (PR) signaling pathway (AID 1346784; calls by dose curve; also: nearly all actives have a fitted effect of over 30% in size). An outline of the steps: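 HEK 293T PR-UAS-bla reporter cells, 2% charcoal-stripped FBS; 6 hr settle at 37C/5% CO2, compound (DMSO) 16 hr, LiveBLAzer B/G FRET substrate 2 hr RT, fluorescence intensity read.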

Assay [8] shares this target. Briefly: qHTS assay to identify small molecule antagonists of the progesterone receptor (PR) signaling pathway (AID 1346795; active = well fitted inhibition curve with a large enough effect in the signal ratio in the repeat runs, not every such curve was filed as active; the % refers to the signal ratio; also: potency is read from the fitted curve at half-maximal effect). An outline of the steps:
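Beta-lactamase reporter, HEK293T PR-UAS-bla line; 2% charcoal-stripped FBS; 6 hr pre-incubation, 37C/5% CO2. Compound + R5020 1 nM final, 16 hr. LiveBLAzer B/G FRET substrate, 2 hr RT; fluorescence intensity read.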

Assay [9] can be described thus: qHTS assay to identify small molecule agonists of the progesterone receptor (PR) signaling pathway - cell viability counter screen (AID 1346799; calls by dose curve; also: nearly all actives have a fitted effect of over 45% in size). An outline of the steps: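 HEK293T PR-UAS-bla, 3,000 cells/well, 2% charcoal-stripped FBS; 6 h settle, compound 16 h at 37C/5% CO2; LiveBLAzer 2 h RT, then CellTiter-Glo 30 min RT, luminescence read.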
Assay [10] in a line: qHTS assay to identify small molecule antagonists of the TGF-beta/Smad signaling pathway - cell viability counter screen (AID 1346824). Also: nearly all actives have a fitted effect of over 50% in size. An outline of the steps: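 SBE-bla HEK 293T cells, incubated overnight, then compound plus 0.25 ng/mL TGF-beta1 (stock added) for 5 hr at 37 C. Viability was read in the same wells by CellTiter-Glo luminescence after 30 min at room temperature.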

A short description of assay [11]: qHTS assay to identify small molecule agonists of the TGF-beta/Smad signaling pathway - cell viability counter screen (AID 1346829). Also: top concentration of the series differs between compounds; nearly all actives have a fitted effect of over 45% in size. An outline of the steps: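 Compound-treated SBE-bla HEK 293T cells (5 hr, 37 C) were assessed for viability with CellTiter-Glo in parallel with the reporter read.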
Assay [12] in a line: qHTS assay to identify small molecule agonists of the TGF-beta/Smad signaling pathway (AID 1346859; active = well fitted activation curve with a large enough effect in the signal ratio in the repeat runs, not every such curve was filed as active; the % refers to the signal ratio; also: series mostly up to about 77 µM). An outline of the steps:
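Read-out: fluorescence at 460 and 530 nm (405 nm excitation) after a 2 hr room-temperature incubation with beta-lactamase FRET substrate. SBE-bla HEK 293T cells had been treated with test compounds for 5 hr at 37 C.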

In assay [13] the target is Thyrotropin-releasing hormone receptor (Homo sapiens) (UniProt P34981). Briefly: qHTS assay to identify small molecule antagonists of the thyrotropin-releasing hormone receptor (TRHR) signaling pathway (AID 1346877; active = well fitted inhibition curve with a large enough effect in the repeat runs, not every such curve was filed as active; also: series mostly up to about 51 µM). An outline of the steps:
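HEK293/TRHR cells, 18 h, 37 °C; Ca2+ dye 2 h; cpd 5 min RT; TRH 1 nM final; fluorescence read 3 min, 1 s intervals; 15 concs, triplicate.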

Assay [14] has the same target. Description: qHTS assay to identify small molecule agonists of the thyrotropin-releasing hormone receptor (TRHR) signaling pathway (AID 1346891; calls by dose curve;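 also: HEK293 cells expressing TRHR with calcium dye readout; series mostly up to about 58 µM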). In a few lines:
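HEK293/TRHR cells, 1500 per well, 18 h 37 °C; Ca dye 2 h 37 °C; pin-tool compound addition (agonist mode); kinetic fluorescence 3 min, 1 s reads; 15 concentrations, triplicate.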

Assay [15] in a line: Human pregnane X receptor (PXR) small molecule agonists, qHTS cell viability counter screen (AID 1346977). Also: nearly all actives have a fitted effect of over 50% in size. In a few lines: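 Fluorescence read-out (CellTiter-Fluor) of viability in PXR-Luc HepG2 cells, multiplexed with the luciferase agonist read. Compounds in DMSO added after 5hr plating; 24hr total exposure at 37C, 5% CO2.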
The nature of assay [16]: Caspase-3/7 induction in HepG2 cells by small molecules, qHTS assay (AID 1346978). Also: nearly all actives have a fitted effect of over 15% in size. An outline of the steps: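 Wild-type HepG2 cells, 2,000/well, settled 5 hr at 37 C and 5% CO2, then compound-treated for 17 hr; caspase-3/7 activity read by luminescent Caspase-Glo 3/7 after 30 min at room temperature.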
Assay [17] is described as follows: Caspase-3/7 induction in CHO-K1 cells by small molecules, qHTS cell viability counter screen (AID 1346979). Also: nearly all actives have a fitted effect of over 35% in size. In a few lines:
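CHO-K1 wt, 1,500 cells/well; 5hr pre-incubation 37C/5% CO2; compound pin transfer (DMSO); 16hr exposure; CellTiter-Fluor added, 1hr, fluorescence read.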

Assay [18] can be described thus: Caspase-3/7 induction in CHO-K1 cells by small molecules, qHTS assay (AID 1346980). Also: nearly all actives have a fitted effect of over 15% in size. In a few lines:
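Wild-type CHO-K1 cells exposed to compounds for 17hr at 37 C, 5% CO2. Caspase-3/7 activity then measured by Caspase-Glo 3/7 luminescence after 30min at room temperature.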

The nature of assay [19]: Caspase-3/7 induction in HepG2 cells by small molecules, qHTS cell viability counter screen (AID 1346981). Also: series mostly up to about 92 µM; nearly all actives have a fitted effect of over 30% in size. In a few lines: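 Fluorescence read-out of live-cell protease activity (CellTiter-Fluor) after 1 hr with reagent. This was measured in the same wells as the caspase-3/7 luminescence, on HepG2 cells exposed to DMSO-dissolved compounds for 16 hr at 37 C.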
Assay [20] can be described thus: qHTS assay to identify small molecule antagonists of the progesterone receptor (PR) signaling pathway - cell viability counter screen (AID 1346798). Also: series mostly up to about 92 µM; nearly all actives have a fitted effect of over 50% in size. An outline of the steps:
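Luminescence readout (CellTiter-Glo, 30 min, RT) of viability in PR-UAS-bla HEK293T cells exposed to compound and R5020 agonist for 16 hr at 37C, 5% CO2; run in the same wells as the beta-lactamase reporter read.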

Sequence of Thyrotropin-releasing hormone receptor (Homo sapiens) (P34981 whole entry, looked up): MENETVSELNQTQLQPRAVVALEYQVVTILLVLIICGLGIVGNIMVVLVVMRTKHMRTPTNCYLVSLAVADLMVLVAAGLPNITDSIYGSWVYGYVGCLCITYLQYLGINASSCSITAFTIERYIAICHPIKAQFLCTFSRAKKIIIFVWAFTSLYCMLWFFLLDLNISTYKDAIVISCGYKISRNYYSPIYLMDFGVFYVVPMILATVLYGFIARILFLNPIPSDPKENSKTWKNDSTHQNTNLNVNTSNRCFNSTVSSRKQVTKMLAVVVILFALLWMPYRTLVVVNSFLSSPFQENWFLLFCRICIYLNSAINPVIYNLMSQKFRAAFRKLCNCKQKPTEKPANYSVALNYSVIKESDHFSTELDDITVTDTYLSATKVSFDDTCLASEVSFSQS
Sequence of Androgen receptor (Homo sapiens) (P10275 whole entry, looked up): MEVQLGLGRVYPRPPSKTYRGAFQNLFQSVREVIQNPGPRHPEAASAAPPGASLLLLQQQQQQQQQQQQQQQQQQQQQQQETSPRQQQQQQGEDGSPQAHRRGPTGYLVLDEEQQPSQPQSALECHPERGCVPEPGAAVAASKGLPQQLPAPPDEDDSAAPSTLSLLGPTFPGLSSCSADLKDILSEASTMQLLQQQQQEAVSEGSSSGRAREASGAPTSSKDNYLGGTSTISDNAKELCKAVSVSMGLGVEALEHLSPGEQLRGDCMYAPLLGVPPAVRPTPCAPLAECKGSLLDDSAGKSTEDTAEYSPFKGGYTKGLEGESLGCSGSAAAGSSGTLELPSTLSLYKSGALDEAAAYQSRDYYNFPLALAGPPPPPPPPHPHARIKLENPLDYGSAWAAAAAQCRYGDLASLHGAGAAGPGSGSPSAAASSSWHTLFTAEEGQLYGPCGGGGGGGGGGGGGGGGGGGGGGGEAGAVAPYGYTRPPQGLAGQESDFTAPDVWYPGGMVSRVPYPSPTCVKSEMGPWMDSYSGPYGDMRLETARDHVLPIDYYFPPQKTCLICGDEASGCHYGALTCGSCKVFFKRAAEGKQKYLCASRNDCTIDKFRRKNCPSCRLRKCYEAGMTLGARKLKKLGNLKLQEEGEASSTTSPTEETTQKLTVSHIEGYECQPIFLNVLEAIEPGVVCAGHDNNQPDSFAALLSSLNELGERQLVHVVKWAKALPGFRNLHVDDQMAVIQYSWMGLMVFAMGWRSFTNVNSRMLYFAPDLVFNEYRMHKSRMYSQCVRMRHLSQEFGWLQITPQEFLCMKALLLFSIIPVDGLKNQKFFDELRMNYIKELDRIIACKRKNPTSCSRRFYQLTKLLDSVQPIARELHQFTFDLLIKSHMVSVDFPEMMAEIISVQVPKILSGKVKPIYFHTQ
Sequence of Estrogen receptor (Homo sapiens) (P03372 whole entry, looked up): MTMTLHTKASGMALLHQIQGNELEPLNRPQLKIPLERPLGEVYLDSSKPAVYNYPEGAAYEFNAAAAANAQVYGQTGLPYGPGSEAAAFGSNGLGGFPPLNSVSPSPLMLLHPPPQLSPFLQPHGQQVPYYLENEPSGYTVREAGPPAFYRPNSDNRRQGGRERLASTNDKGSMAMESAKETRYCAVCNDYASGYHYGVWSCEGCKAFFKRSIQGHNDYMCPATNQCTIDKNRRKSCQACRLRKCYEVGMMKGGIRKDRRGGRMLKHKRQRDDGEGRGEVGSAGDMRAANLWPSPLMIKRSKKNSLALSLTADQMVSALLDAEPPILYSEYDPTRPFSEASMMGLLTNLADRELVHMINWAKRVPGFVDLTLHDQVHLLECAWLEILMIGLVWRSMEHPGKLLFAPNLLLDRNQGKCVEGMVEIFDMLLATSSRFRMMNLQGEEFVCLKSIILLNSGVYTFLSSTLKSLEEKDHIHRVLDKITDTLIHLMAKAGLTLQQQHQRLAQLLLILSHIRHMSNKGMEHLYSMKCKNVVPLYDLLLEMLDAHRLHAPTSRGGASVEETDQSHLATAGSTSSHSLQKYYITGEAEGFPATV
Sequence of Thyrotropin receptor (Homo sapiens) (P16473 whole entry, looked up): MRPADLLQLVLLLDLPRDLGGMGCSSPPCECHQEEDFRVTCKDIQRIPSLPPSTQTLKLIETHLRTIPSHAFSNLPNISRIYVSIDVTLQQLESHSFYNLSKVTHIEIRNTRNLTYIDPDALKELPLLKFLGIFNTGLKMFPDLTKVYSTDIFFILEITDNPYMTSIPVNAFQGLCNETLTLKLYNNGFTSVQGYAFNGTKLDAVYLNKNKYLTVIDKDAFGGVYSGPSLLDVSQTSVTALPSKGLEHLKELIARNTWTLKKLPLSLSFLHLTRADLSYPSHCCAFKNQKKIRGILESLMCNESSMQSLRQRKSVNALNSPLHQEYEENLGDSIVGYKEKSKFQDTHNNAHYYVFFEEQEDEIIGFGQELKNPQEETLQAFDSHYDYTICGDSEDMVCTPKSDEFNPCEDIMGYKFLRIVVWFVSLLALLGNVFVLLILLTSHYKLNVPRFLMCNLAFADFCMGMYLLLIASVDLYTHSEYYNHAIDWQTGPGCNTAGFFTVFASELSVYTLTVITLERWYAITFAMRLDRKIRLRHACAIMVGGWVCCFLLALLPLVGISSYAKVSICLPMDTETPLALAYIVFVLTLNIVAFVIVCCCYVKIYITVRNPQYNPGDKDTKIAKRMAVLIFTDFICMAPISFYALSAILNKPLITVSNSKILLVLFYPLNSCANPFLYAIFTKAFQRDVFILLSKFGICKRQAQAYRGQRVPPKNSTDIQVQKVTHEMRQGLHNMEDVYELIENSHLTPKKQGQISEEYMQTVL
Sequence of Progesterone receptor (Homo sapiens) (P06401 whole entry, looked up): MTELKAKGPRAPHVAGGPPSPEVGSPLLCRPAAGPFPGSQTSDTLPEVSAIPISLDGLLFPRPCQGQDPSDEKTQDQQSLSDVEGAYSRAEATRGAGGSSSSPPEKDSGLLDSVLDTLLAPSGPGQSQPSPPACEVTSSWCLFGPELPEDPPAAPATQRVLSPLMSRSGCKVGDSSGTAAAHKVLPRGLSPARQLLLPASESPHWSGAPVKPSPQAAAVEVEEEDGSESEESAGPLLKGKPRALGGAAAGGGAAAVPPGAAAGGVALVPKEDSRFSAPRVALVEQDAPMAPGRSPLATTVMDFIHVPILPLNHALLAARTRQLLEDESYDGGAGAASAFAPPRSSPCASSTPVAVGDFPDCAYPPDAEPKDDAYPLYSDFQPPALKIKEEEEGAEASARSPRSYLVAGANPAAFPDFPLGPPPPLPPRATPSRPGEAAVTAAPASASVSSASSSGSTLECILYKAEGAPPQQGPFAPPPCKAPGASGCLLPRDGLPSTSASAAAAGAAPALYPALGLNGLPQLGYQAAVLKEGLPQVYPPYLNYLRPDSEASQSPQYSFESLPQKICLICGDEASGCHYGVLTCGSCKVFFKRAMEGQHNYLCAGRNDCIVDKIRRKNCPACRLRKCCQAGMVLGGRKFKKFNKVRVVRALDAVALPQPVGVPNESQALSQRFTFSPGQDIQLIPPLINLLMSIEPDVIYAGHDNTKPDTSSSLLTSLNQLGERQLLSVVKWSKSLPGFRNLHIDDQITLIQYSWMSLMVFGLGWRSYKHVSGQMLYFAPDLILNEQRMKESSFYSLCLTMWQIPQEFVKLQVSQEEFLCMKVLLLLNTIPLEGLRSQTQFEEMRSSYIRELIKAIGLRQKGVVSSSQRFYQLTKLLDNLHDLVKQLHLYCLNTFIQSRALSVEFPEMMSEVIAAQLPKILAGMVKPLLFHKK

For the compound `CCC(=O)Oc1ccc2c(c1)CC[C@@H]1[C@@H]2CC[C@@]2(C)[C@H]1C[C@@H](OC(=O)CC)[C@@H]2OC(=O)CC`, the result in assay [1], in assay [2], in [4], in assay [5], in [6] and in assay [9] was inactive. Besides, the compound was called inactive in assay [10], in assay [11], in assay [12], in assay [13], in [14] and in assay [15]. Further, the compound was called inactive in [16], in assay [18] and in assay [19]. Moreover, the values for the Potency in assay [3] and in assay [8] were 0.075 µM (active) and 1.88 µM (active), respectively. Further, the Potency entry in assay [7] and in assay [17] was “inactive” in each case.

In the case of `COc1ccc(CCO)cc1`, the result in assay [1], in [2], in [4], in assay [5], in assay [6] and in [20] was inactive. Further, the result in assay [10], in assay [11], in assay [15], in [16], in [18] and in [19] was inactive. The Potency result in assay [7] and in [8] was “inactive” throughout.

With `CCOc1ccccc1OCC1CNCCO1` (stereo not drawn), the result in assay [1], in assay [2], in assay [4], in assay [5], in [6] and in assay [20] was inactive. The result in [9], in [10], in assay [11], in [12], in [13] and in assay [14] was inactive. The outcome in assay [15], in assay [16], in [18] and in assay [19] was inactive. Besides, the Potency entry in assay [3], in assay [7], in assay [8] and in assay [17] was “inactive” each time.

For `COc1ccc2c(c1)c1c3n2CCN(C)C3=NCC1`, the outcome in [1], in [2], in [4], in assay [5], in assay [6] and in assay [20] was inactive. Further, the outcome in assay [9], in assay [10], in [11], in assay [12], in [13] and in assay [14] was inactive. Further, the result in assay [15], in assay [16], in assay [18] and in assay [19] was inactive. The Potency entry in assay [3] and in assay [8] was “inactive” throughout.

Take `COC(=O)CCCCC(CCSS/C(CCO)=C(\C)N(C=O)Cc1cnc(C)nc1N)SC(C)=O` (stereo not drawn): the outcome in assay [1], in assay [2], in assay [4], in assay [5], in [6] and in [20] was inactive. Moreover, the call in assay [9], in [10], in assay [11], in assay [12], in assay [13] and in assay [14] was inactive. In addition, the compound was called inactive in assay [15], in assay [16], in assay [18] and in [19]. The Potency entry in assay [3] and in assay [17] was “inactive” each time.

For `C/C=C(\C)C(C)=O`, the result in assay [1], in [2], in assay [4], in assay [5], in assay [6] and in assay [20] was inactive. For the same compound, the compound was classed as inactive in assay [9], in assay [10], in [11], in [13], in assay [14] and in [15]. Further, the result in assay [16], in assay [18] and in assay [19] was inactive. In addition, the Potency entry in [3], in assay [7] and in [17] was “inactive” in each case.

Consider `CCO`, for which the outcome in assay [1], in assay [2], in [4], in assay [5], in assay [6] and in assay [9] was inactive. Moreover, the call in assay [10], in [11], in assay [12], in assay [13], in [14] and in [15] was inactive. The result in assay [16], in assay [18] and in assay [19] was inactive. The Potency result in [3], in [7], in [8] and in assay [17] was “inactive” each time.

With `Cc1c(C(=O)c2c[nH]n(C)c2=O)ccc(S(C)(=O)=O)c1C1=NOCC1`, the result in assay [1], in assay [2], in assay [6], in assay [9], in assay [10] and in [11] was inactive. The outcome in assay [12], in assay [13], in assay [14], in assay [15], in [16] and in assay [18] was inactive. In addition, the result in assay [19] was inactive. Also, the Potency entry in [3], in [7], in assay [8] and in assay [17] was “inactive” in each case.
